The whole screen tested about 5,500 compounds, of which about 2,000 (36%) were called active. Inconclusive results (about 18%) are left out. Some of the results follow. Unmarked numbers belong to inactive results. No stated cut-off is given here; in the data, active means normalized growth mostly below about 0.91 (no sharp cut-off); inconclusive means no clear call, values can overlap the other calls; inactive means mostly above about 0.92.
Assay: chemical genetic growth profiling, strain panel (AID 1159580);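 further: tested at 20 µM; growth read once vehicle control cultures reached saturation at 30 °C; 1 = growth at the plate median or of vehicle wells; lower values mean less growth of the strain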
Conditions: S. cerevisiae deletion strains, growth OD

Structure (SMILES): CN1C2CCC1CC(OC(c1ccccc1)c1ccc(Cl)cc1)C2 (stereo not given)
- normalized growth (locus YAL040C, strain CLN3, hits give low values): 1.01
- normalized growth (locus YCL061C, strain MRC1 (second series), hits give low values): 1
- normalized growth (locus YDR150W, strain NUM1, hits give low values): 0.997
- normalized growth (locus YDR363W, strain ESC2, hits give low values): 0.958
- normalized growth (locus YER002W, strain NOP16, hits give low values): 1.04
- normalized growth (locus YGR078C, strain PAC10, hits give low values): 1.02
- normalized growth (locus YGR229C, strain SMI1, hits give low values): 0.844 (active)
- normalized growth (locus YMR263W, strain SAP30, hits give low values): 0.997
- normalized growth (locus YMR307W, strain GAS1, hits give low values): 0.994
- normalized growth (locus YNL153C, strain GIM3, hits give low values): 0.987
- normalized growth (locus YNL175C, strain NOP13, hits give low values): 1.04
- normalized growth (locus YNL197C, strain WHI3, hits give low values): 1.03
- normalized growth (locus YNL224C, strain SQS1, hits give low values): 1.05
- normalized growth (locus YOR083W, strain WHI5 (second series), hits give low values): 1.01
- normalized growth (locus YPL241C, strain CIN2, hits give low values): 0.993
